Bioassay records deposited in PubChem BioAssay by several laboratories.
The sample as a whole holds a higher share of hits than the screen did.
PDI turbidity – inhibitors of human PDI, primary screen, biochemical, turbidity, single point, plate reader; Protein disulfide-isomerase (Homo sapiens), P07237; PDI insulin aggregation turbidity, A650, 90 min; inhibition, % at 10 µM; 350,000 tested, 0.052% active; AID 588391, 2011;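 active = mean inhibition across replicates of 30% or more, whatever share of single replicates reach that level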
ALR inh – inhibitors of human ALR sulfhydryl oxidase, primary screen, biochemical, H2O2 detection, HRP-luminol luminescence, single point; FAD-linked sulfhydryl oxidase ALR (Homo sapiens), P55789; purified ALR, DTT oxidation; inhibition, % (no concentration beside the values); 290,000 tested, 3.8% active; AID 485317, 2010;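 active = mean replicate inhibition above about 79%, with every replicate also reaching it, limit read from the data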
Target sequence (P55789 whole entry, looked up): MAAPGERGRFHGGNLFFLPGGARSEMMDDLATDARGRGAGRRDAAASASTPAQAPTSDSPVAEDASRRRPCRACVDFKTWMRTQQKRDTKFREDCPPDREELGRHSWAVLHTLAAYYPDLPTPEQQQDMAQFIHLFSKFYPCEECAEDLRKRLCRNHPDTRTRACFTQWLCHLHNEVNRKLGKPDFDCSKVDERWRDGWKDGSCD
ERp5 block – inhibitors of ERp5-driven insulin aggregation, primary screen, biochemical, turbidity, absorbance 650 nm, single point; 350,000 tested, 0.05% active; Protein disulfide-isomerase A6 (Homo sapiens), Q15084; 90 min; inhibition, % at 9.99 µM;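 active = mean replicate inhibition above about 25%, with every replicate also reaching it, limit read from the data, passing the limit was not always enough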
Target sequence (Q15084 whole entry, looked up): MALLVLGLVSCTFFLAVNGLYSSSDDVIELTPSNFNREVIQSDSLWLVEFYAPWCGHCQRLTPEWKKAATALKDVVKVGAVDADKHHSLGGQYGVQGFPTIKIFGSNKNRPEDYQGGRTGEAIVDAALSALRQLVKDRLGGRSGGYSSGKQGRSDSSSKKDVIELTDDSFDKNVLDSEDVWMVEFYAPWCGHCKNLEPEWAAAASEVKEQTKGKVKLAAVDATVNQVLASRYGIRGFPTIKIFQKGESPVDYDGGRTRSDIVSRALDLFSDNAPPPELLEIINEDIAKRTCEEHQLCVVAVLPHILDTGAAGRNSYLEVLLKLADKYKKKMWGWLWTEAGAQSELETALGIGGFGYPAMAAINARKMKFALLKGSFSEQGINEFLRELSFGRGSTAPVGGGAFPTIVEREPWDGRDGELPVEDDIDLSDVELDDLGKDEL
ARNT TACC3 PPI – disruptors of ARNT/TACC3 protein interaction, primary screen, biochemical, AlphaScreen, single concentration. Transforming acidic coiled-coil-containing protein 3 (Homo sapiens), Q9Y6A5. AlphaScreen His-ARNT PAS-B/GST-TACC3 binding, luminescence; TACC3 fragment carries E629A point mutation. inhibition, % at 9.99 µM. 390,000 tested, 0.66% active;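 active = mean inhibition of replicates at least 50% and at least half of replicates each reaching 50%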;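 also: 0% = complete ARNT plus TACC3 wells and 100% = ARNT alone without TACC3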
PglD DTNB – C. jejuni PglD acetyltransferase inhibitors, primary screen, biochemical, DTNB colorimetric, single point | inhibition, % at 12.5 µM | purified PglD enzyme, DTNB colorimetric CoA detection | AID 602405, 2012 | 360,000 tested, 0.098% active | UDP-N-acetylbacillosamine N-acetyltransferase PglD (Campylobacter jejuni); in the data active = inhibition above about 16%, passing the limit was not always enough
NRP1-CendR mod – modulators of CendR peptide binding to NRP-1, primary screen, biochemical, fluorescence polarization, uHTS. FAM-RPARPAR peptide binding to NRP-1. inhibition, % at 25 µM. 360,000 tested, 0.85% active. AID 602438, 2012;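 active = inhibition or corrected inhibition above about 18%, plus a signal ratio from 0.5 to 1.5, limit read from the data, passing the limit was not always enough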
ARNT Alpha ctr-1 – AlphaScreen signal interference compounds, dose response, artefact control for ARNT-TACC3 interaction inhibitor project, biochemical, luminescence, cherry-pick; 1,200 tested, 50% active; shares compounds with ARNT TACC3 PPI; His-ARNT PASB-GST AlphaScreen artifact counter-screen; AID 651705, 2012; AC50, µM (titrated, usually from 68 µM), inactives show at the top dose activity change, negative = signal decrease;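 active = every separate test run was called active for a drop in luminescence, with AC50 within twice the top valid dose, actives reach about 71 µM in these data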
ARNT Alpha ctr-2 – AlphaScreen signal interference by compounds, dose response, artefact control for ARNT/TACC3 disruptor project, biochemical, dual-tagged ARNT, dry powder; shares compounds with ARNT TACC3 PPI; Dual-tagged His-ARNT PASB-GST AlphaScreen artifact counter-screen; AC50, µM; 45 tested, 70% active; AID 720564, 2013;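 active = luminescence drop, with half-maximal potency fitted within twice the sample's top valid dose, cut at about 70 µM in these data; inactive = the rest, including signal moving the wrong way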
* = called active by the depositor; i = inactive; . = no result shown; [ ] = dose if it differs, or a comment.

SMILES | PDI turbidity | ALR inh | ERp5 block | ARNT TACC3 PPI | PglD DTNB | NRP1-CendR mod | ARNT Alpha ctr-1 | others
C[C@H](CO)N1C[C@H](C)[C@H](CN(C)S(=O)(=O)c2ccc(F)cc2)OCCCC[C@H](C)Oc2ccc(NC(=O)Nc3ccc(F)cc3)cc2C1=O | . | . | . | -7 | -1 | . | .
CCC(=O)N(C)C[C@H]1Oc2ncc(C#CCC(C)C)cc2C(=O)N([C@H](C)CO)C[C@@H]1C | . | . | 2 | -7 | 1 | . | .
Cc1nn(-c2ccccc2)c(Cl)c1/C=N/NC(=O)OC(C)(C)C | -1 | -1 | 4 | -5 | -1 | -5 | .
Cc1ccc2[nH]c3c(c2c1)CCCC3NCCO (centres undefined) | 1 | . | 0 | 43* | -4 | 5 | -22%
Cc1ccc(NC(=O)C2CCCN2C(=O)OCc2ccccc2)c(C)c1 (centres undefined) | 10 | -6 | 1 | -4 | 0 | 3 | .
Fc1c(F)c(F)c(/C=N/NC(=S)Nc2cccnc2)c(F)c1F | 1 | 25 | 5 | 0 | . | 17 | .
O=c1c2ccccc2nc(COc2ccccc2)n1/N=C/c1c[nH]c2ccccc12 | -4 | . | 5 | 9 | -2 | -11 | .
O=C(N[C@H]1CC[C@H](CCn2cc(-c3ccccn3)nn2)O[C@H]1CO)c1ccccc1 | . | . | 8 | 54* | 4 | . | -10%[38 µM]
CC(=O)NS(=O)(=O)c1ccc(NC(=O)/C=C/c2ccco2)cc1 | 10 | 7 | -2 | 1 | . | -5 | .
COC(=O)C1CCCN1S(=O)(=O)c1ccccc1NC(=O)c1cc(OC)c(OC)c(OC)c1 (centres undefined) | 9 | -2 | 2 | 3 | 1 | 3 | .
COC(=O)C1=COC(C)C2CN3CCc4c([nH]c5cc(OC)c(OC)cc45)C3CC12 (centres undefined) | . | 17 | -3 | 63* | -2 | 144 | 71µM*
Cc1nnc(NC(=O)CSc2ncnc3c2cnn3-c2ccccc2C)s1 | -2 | -5 | . | 3 | 9 | 3 | .
C[C@@H]1CN([C@H](C)CO)C(=O)c2cc(NC(=O)c3ccncc3)ccc2O[C@H]1CN(C)Cc1ccc(C(=O)Nc2ccccc2N)cc1 | . | . | 4 | . | . | . | .
COCC(=O)N1CC2(C1)[C@H](c1ccc(-c3cccc(C)c3)cc1)[C@H](CO)N2C(=O)C1CC1 | . | . | -3 | . | . | . | .
Nc1cc2cccnc2cc1Cl | -3 | . | 2 | 53* | 5 | -14 | -13%
O=S(=O)(N[C@@H]1CC[C@@H](CCn2cc(-c3ccccn3)nn2)O[C@H]1CO)c1cccc(F)c1 | . | . | 1 | 91* | -2 | . | 60µM*
Cc1cc(NC(=O)c2ccccc2)c(Cl)cc1N | 1 | . | -7 | -5 | 1 | -3 | .
Oc1c(I)cc(Cl)c2cccnc12 | -3 | . | -8 | 6 | 1 | 5 | .
CCOc1cc(C(=O)NC2CC(C)(C)NC(C)(C)C2)cc(OCC)c1OCC | 5 | -4 | 1 | 53* | 2 | 2 | -2%
Brc1ccc(OCc2nc(-c3ccccn3)n[nH]2)cc1 | -1 | 1 | . | 58* | 2 | 12 | 22µM*
Cc1sc2ncnc(N/N=C/c3ccccc3O)c2c1C | -2 | 91* | . | 54* | 1 | -43 | 41µM*
c1ccc(-c2nnc(-c3ccccn3)nc2NCCN2CCOCC2)cc1 | . | . | . | . | . | . | 0.83µM*
O=C(C[C@@H]1CC[C@H]2[C@@H](COC[C@H](O)CN2S(=O)(=O)c2ccccc2)O1)NCc1ccc(-c2ccccc2)cc1 | . | . | -1 | 19 | -1 | . | .
CN(C)C(=O)C[C@@H]1C[C@@H]2c3cc(NC(=O)NC4CCCC4)ccc3O[C@@H]2[C@H](CO)O1 | . | . | -3 | -3 | 3 | . | .
CCOC(=O)c1c(C)[nH]c(N=Nc2ccc(C)cc2)c1C | 5 | -13 | . | 6 | -8 | -11 | .
SMILES | PDI turbidity | ALR inh | ERp5 block | ARNT TACC3 PPI | PglD DTNB | NRP1-CendR mod | ARNT Alpha ctr-1 | others
O=C(c1ccco1)[C@@H]1[C@@H]2C(=O)N(c3ccccc3)C(=O)[C@@H]2C2c3ccccc3C=CN21 (some centres undefined) | -8 | 6 | . | 41* | . | 7 | -34%
O=C(NCCN1CCOCC1)c1cc(-c2ccccc2)on1 | 4 | -9 | . | -2 | 3 | 3 | 2%[38 µM]
Cc1ccc(C2(C)NC(=O)N(CC(=O)Nc3nc(-c4ccccn4)cs3)C2=O)cc1 (centres undefined) | -1 | -7 | -4 | 54* | 1 | -2 | 33µM*
O=C(COc1ccc([N+](=O)[O-])cc1)Nc1nc(-c2ccccn2)cs1 | 2 | . | 0 | 63* | -1 | -24 | 48µM*
C[C@H](CO)N1C[C@H](C)[C@H](CN(C)Cc2cccc(C(=O)O)c2)OCc2cnnn2CCCC1=O | . | . | -5 | -1 | 3 | . | .
Oc1ccccc1C(Nc1nccs1)c1ccc2cccnc2c1O (centres undefined) | 2 | -5 | 0 | 61* | 0 | -10 | 12µM*
CCc1cc(-c2n[nH]c(=S)n2CC)cs1 | 19 | 28 | . | -5 | 2 | -4 | .
O=C(N[C@@H]1CC[C@H](CCn2cc(-c3ccccn3)nn2)O[C@H]1CO)c1ccccc1 | . | . | -6 | 76* | 7 | . | 60µM*
C=CCNC(=S)N/N=C(\C)c1cccc(OC)c1 | -5 | . | . | 6 | -11 | -6 | .
C=CCSc1nnc(-c2cccc3ccccc23)o1 | 1 | . | -7 | 57* | 1 | 1 | 34µM*
Cc1noc(C)c1S(=O)(=O)Nc1ccc2c(c1)CC(=O)N([C@H](C)CO)C[C@H](C)[C@H](CN(C)S(C)(=O)=O)O2 | . | . | . | -24 | 1 | . | .
Cc1ccsc1C(=O)OCC(=O)Nc1nnc(-c2ccccc2)o1 | 2 | 2 | 4 | 57* | 5 | -6 | 64µM*
CNC(=O)CN1C(=O)CSc2ncccc21 | 12 | -36 | -6 | -2 | 0 | 2 | .
CN(C)C(=O)c1cccc(-c2ccc([C@@H]3[C@H](CO)N4C(=O)CN(C(=O)C5CC5)C[C@@H]34)cc2)c1 | . | . | 1 | . | . | . | .
Cc1cc(C)c(S(=O)(=O)N2CCOC2CNC(=O)C(=O)NCCCn2ccnc2)c(C)c1 (centres undefined) | -1 | -2 | 5 | 63* | . | 4 | 42µM*
